Residue numbers refer to the chain shown, from its start.

Binding signal data for 23 sequences are collected here from paper PMC5700166.

Holding throughout (experiment): protein-binding microarray (PBM); PBM: ~300 nM protein, 6 mM HEPES pH 7.8, 80 mM KCl, 0.5 mM EDTA, 0.5 mM EGTA, 6% glycerol, 35 ng/ul poly-dIdC, 1% milk, 1 h, room temperature; Ap Aiptasia and Nv Nematostella (sea anemones) / Co Capsaspora / Aq Amphimedon (sponge) / Dm Drosophila / Hu human; RHD is the Rel homology domain; high values mean tight binding
Holding throughout (conditions): dsDNA, one strand shown

In one test the target is T1, GST-Ap-NF-kB RHD (Exaiptasia pallida (Aiptasia), UniProt A0A913YAJ5 2-422).
T1 sequence: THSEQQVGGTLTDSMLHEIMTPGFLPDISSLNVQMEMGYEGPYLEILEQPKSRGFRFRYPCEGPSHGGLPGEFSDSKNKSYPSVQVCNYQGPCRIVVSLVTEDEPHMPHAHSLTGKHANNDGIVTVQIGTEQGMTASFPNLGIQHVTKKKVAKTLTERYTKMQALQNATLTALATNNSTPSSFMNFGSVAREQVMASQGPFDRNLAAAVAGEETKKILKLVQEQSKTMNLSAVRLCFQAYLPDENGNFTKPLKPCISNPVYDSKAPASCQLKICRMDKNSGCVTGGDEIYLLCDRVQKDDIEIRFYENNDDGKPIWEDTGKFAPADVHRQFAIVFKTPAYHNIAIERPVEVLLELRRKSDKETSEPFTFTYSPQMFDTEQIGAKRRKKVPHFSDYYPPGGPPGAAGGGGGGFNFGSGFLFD

Test [1] has as its target T2, GST-Nv-NF-kB (Cys allele) (Nematostella vectensis, UniProt E5G601 2-411).
T2 sequence: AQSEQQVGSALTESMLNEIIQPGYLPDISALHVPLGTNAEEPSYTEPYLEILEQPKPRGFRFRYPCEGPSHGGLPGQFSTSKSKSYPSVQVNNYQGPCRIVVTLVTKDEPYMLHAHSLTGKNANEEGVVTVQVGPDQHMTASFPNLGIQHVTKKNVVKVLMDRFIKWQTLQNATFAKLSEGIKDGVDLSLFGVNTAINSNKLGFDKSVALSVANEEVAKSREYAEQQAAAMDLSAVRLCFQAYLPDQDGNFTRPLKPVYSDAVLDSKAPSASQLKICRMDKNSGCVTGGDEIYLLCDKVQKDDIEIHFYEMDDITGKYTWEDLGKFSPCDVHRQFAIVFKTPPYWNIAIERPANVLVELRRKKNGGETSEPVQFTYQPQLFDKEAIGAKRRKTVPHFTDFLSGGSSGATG

A further test addresses T3, GST-Dm-Relish (Drosophila melanogaster, UniProt Q94527 99-473).
T3 sequence: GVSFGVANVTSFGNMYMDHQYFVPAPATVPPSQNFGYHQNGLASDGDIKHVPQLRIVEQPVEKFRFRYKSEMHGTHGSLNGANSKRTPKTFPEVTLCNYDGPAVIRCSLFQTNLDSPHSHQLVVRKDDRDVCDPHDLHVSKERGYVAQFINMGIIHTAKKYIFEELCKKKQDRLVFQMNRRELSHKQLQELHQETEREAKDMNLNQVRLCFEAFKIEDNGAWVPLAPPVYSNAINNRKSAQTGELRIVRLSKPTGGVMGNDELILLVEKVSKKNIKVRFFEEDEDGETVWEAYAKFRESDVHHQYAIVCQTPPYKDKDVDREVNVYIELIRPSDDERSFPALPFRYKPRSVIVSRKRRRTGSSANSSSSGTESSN

In the next test the target is T4, GST-Aq-NF-kB (Amphimedon queenslandica, UniProt A9Y5G7 2-389).
T4 sequence: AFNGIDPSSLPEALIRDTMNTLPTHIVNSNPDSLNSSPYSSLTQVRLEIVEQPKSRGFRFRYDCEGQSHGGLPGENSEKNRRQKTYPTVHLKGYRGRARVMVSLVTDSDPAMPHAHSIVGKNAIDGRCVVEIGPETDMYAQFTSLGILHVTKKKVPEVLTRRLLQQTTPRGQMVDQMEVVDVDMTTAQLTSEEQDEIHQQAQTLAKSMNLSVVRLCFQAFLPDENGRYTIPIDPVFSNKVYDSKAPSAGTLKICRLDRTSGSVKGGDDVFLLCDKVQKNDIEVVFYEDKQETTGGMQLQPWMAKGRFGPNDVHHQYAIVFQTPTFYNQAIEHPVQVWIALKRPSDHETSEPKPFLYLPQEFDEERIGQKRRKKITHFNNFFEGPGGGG

A further test addresses T5, GST-Co-NF-kB (Capsaspora owczarzaki, UniProt F1ARL5 200-546).
T5 sequence: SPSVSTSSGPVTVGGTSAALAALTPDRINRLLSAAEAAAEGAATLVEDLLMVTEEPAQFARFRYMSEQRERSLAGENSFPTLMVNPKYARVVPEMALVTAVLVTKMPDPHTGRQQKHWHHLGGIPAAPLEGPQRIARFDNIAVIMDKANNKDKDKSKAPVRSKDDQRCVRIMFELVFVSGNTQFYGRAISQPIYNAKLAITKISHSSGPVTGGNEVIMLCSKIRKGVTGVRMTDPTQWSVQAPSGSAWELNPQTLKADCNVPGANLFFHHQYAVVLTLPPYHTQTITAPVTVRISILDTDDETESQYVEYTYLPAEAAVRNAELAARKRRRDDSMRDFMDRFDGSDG

The target in test [2] is T6, GST-Nv-NF-kB (Ser allele) (Nematostella vectensis, UniProt A7UNT2 2-411).
T6 sequence: T2 sequence with Q21R, C66S, S207N, E215Q, V217A, E225K, A268E, D399E

With “CCGATTAACATCAAAAAAGACCCTGATGTTAATCGGGTCTTGATTCGCTTGACGCTGCTG”, the binding signal with GST-Ap-NF-kB RHD was 2.93 z-score; in test [1], 5.44 z-score; with GST-Dm-Relish it was 6.91 z-score; with GST-Aq-NF-kB, 6.04 z-score.
On the same counts, the results for “CCGATTAACATCAGGAAAACACCTGATGTTAATCGGGTCTTGATTCGCTTGACGCTGCTG” are 2.56 z-score, 3.6 z-score, 3.1 z-score and 5.13 z-score.
For “CCGATTAACATCAGGGATATCCATGATGTTAATCGGGTCTTGATTCGCTTGACGCTGCTG” the same measures were 1.84 z-score, 1.09 z-score, 2.52 z-score and 2.44 z-score.
Take “CCGATTAACATCAGGAATCCCTATGATGTTAATCGGGTCTTGATTCGCTTGACGCTGCTG”: the binding signal in the test with GST-Ap-NF-kB RHD turned out to be 2.79 z-score; in test [1], 2.15 z-score; with GST-Dm-Relish it was 6.17 z-score; in the test with GST-Aq-NF-kB, 2.57 z-score.
With “CCGATTAACATCAGGACTATCCCTGATGTTAATCGGGTCTTGATTCGCTTGACGCTGCTG”, the binding signal came to 1.82 z-score with GST-Ap-NF-kB RHD, 2.61 z-score in test [1], 1.48 z-score with GST-Dm-Relish and 5.97 z-score in the test with GST-Aq-NF-kB.
As to “CCGATTAACATCAGGAATTACCATGATGTTAATCGGGTCTTGATTCGCTTGACGCTGCTG”, the binding signal with GST-Ap-NF-kB RHD worked out at 1.03 z-score; in test [1], 1.38 z-score; with GST-Dm-Relish, 4.62 z-score; with GST-Aq-NF-kB it was 3 z-score.
Regarding “CCGATTAACATCAGGGATCTACCTGATGTTAATCGGGTCTTGATTCGCTTGACGCTGCTG”, the binding signal worked out at 3.06 z-score with GST-Ap-NF-kB RHD, 2.58 z-score in test [1], 7.65 z-score with GST-Dm-Relish and 4.74 z-score with GST-Aq-NF-kB.
For “CCGATTAACATCAGGGCATACCCTGATGTTAATCGGGTCTTGATTCGCTTGACGCTGCTG” the same measures were 2.36 z-score, 3.25 z-score, 3.77 z-score and 5.87 z-score.
Turning to “CCGATTAACATCAGGTAATCCCATGATGTTAATCGGGTCTTGATTCGCTTGACGCTGCTG”, the binding signal was found to be 2.95 z-score with GST-Ap-NF-kB RHD, 1.6 z-score in test [1], 6.13 z-score in the test with GST-Dm-Relish and 3.49 z-score with GST-Aq-NF-kB.
For “CCGATTAACATCAGGGAGCTACCTGATGTTAATCGGGTCTTGATTCGCTTGACGCTGCTG” the same measures were 2.89 z-score, 1.88 z-score, 1.02 z-score and 3.21 z-score.
On the same counts, the results for “CCGATTAACATCAGGGACTCACCTGATGTTAATCGGGTCTTGATTCGCTTGACGCTGCTG” are 3.77 z-score, 3.19 z-score, 7.74 z-score and 4.68 z-score.
For “CCGATTAACATCACGGACTTCCCTGATGTTAATCGGGTCTTGATTCGCTTGACGCTGCTG” the same measures were 2.56 z-score, 2.62 z-score, 7.44 z-score and 5.45 z-score.
Consider “CCGATTAACATCAAGGTAATTCCTGATGTTAATCGGGTCTTGATTCGCTTGACGCTGCTG”, for which the binding signal is 1.69 z-score with GST-Ap-NF-kB RHD, 2.09 z-score in test [1], 4.8 z-score with GST-Dm-Relish and 3.37 z-score with GST-Aq-NF-kB.
For “CCGATTAACATCAGGAATGTCCCTGATGTTAATCGGGTCTTGATTCGCTTGACGCTGCTG”, the binding signal in the test with GST-Ap-NF-kB RHD is 3.06 z-score; in test [1], 5.35 z-score; in the test with GST-Dm-Relish it was 3.4 z-score; with GST-Aq-NF-kB, 6.41 z-score.
For “CCGATTAACATCAGGAAGGCCCCTGATGTTAATCGGGTCTTGATTCGCTTGACGCTGCTG” the same measures were 2.9 z-score, 2.69 z-score, 4.9 z-score and 5.3 z-score.
Turning to “CCGATTAACATCAATACCCCCCCTGATGTTAATCGGGTCTTGATTCGCTTGACGCTGCTG”, the binding signal came to 6.7 z-score in the test with GST-Ap-NF-kB RHD, 6.7 z-score with GST-Co-NF-kB, 5.66 z-score with GST-Dm-Relish and 4.66 z-score with GST-Aq-NF-kB.
For the sequence “CCGATTAACATCACGGTACGGGGTGATGTTAATCGGGTCTTGATTCGCTTGACGCTGCTG”, the binding signal in the test with GST-Ap-NF-kB RHD came to 2.02 z-score; with GST-Co-NF-kB it was 2.2 z-score; with GST-Dm-Relish, 1.48 z-score; with GST-Aq-NF-kB, 1.51 z-score.
On the same counts, the results for “CCGATTAACATCACCCCAACCCCTGATGTTAATCGGGTCTTGATTCGCTTGACGCTGCTG” are 2.55 z-score, 3.44 z-score, 2.69 z-score and 2.27 z-score.
With “CCGATTAACATCATAGTGAGGGGTGATGTTAATCGGGTCTTGATTCGCTTGACGCTGCTG”, the binding signal in the test with GST-Ap-NF-kB RHD turned out to be 2.05 z-score; with GST-Co-NF-kB, 1.74 z-score; in the test with GST-Aq-NF-kB, 1.09 z-score.
Take “CCGATTAACATCACACCCCAACATGATGTTAATCGGGTCTTGATTCGCTTGACGCTGCTG”: the binding signal in the test with GST-Ap-NF-kB RHD is 1.38 z-score; with GST-Co-NF-kB, 2.16 z-score; with GST-Aq-NF-kB, 1.02 z-score.
On the same counts, the results for “CCGATTAACATCACCCTTGGGAATGATGTTAATCGGGTCTTGATTCGCTTGACGCTGCTG” are 1.03 z-score, 2.46 z-score and 2.01 z-score.
In the case of “CCGATTAACATCATTTATCCCGGTGATGTTAATCGGGTCTTGATTCGCTTGACGCTGCTG”, the binding signal in the test with GST-Ap-NF-kB RHD was determined as 1.16 z-score; in the test with GST-Co-NF-kB, 2.85 z-score; in the test with GST-Dm-Relish, 1.77 z-score; with GST-Aq-NF-kB, 1.14 z-score.
As for “CCGATTAACATCACCCCCCCTGATGATGTTAATCGGGTCTTGATTCGCTTGACGCTGCTG”, the binding signal with GST-Ap-NF-kB RHD came to 4.83 z-score; in test [2], 3.09 z-score; in the test with GST-Co-NF-kB, 5.83 z-score; with GST-Dm-Relish it was 4.63 z-score; with GST-Aq-NF-kB it was 4.51 z-score.
